The text below walks through data of PubChem BioAssay (NCI).

Compounds without any hit were thinned out: in the full panel of roughly 83,000, 20% have a hit.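 The endpoint reported here, percent growth, reads 100 for growth as untreated, 0 for no net growth and -100 for all cells dead.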 Unmarked numbers belong to inactive results. The source made the active and inactive calls. The calls were made as follows: active = growth percent below 10; inactive = the rest.

Common to all, as to assay: NCI-60 one-dose screen, 48 h (100 = growth as untreated, 0 = no growth, -100 = all killed)
For one assay, the system named is HOP-92 NSCLC. The settings on record: 10 µM unless noted.
In a further assay the test system is NCI-H522 lung. The note with it: 10 µM unless noted.
Another assay concerns COLO 205 colon. The settings on record: 10 µM.
The next assay relates to SNB-75 CNS. The note with it: 10 µM unless noted.
The next assay deals with PC-3 prostate. The settings on record: 10 µM unless noted.
The subject of another assay is SK-MEL-5 melanoma. The note with it: 10 µM unless noted.
In a further assay the test system is CCRF-CEM leukemia. The settings on record: 10 µM unless noted.
The subject of another assay is RPMI-8226 leukemia. The note with it: 10 µM unless noted.
A further assay relates to OVCAR-5 ovarian. The settings on record: 10 µM unless noted.
Another assay has as its system IGROV1 ovarian. The settings on record: 10 µM.
The subject of another assay is OVCAR-3 ovarian. The settings on record: 10 µM unless noted.
The test system of the next assay is HS 578T breast. The note with it: 10 µM unless noted.
The test system of the next assay is MCF7 breast. The settings on record: 10 µM unless noted.
The test system of a further assay is NCI-H322M lung. The note with it: 10 µM unless noted.
A further assay has as its system MALME-3M melanoma. The settings on record: 10 µM unless noted.
In another assay the test system is HT29 colon. The settings on record: 10 µM unless noted.
The subject of a further assay is CAKI-1 renal. The settings on record: 10 µM unless noted.
A further assay relates to EKVX NSCLC. The note with it: 10 µM unless noted.
In the next assay the test system is NCI-H226 lung. The note with it: 10 µM unless noted.

On to `COc1cc(CNCCc2ccc(Cl)cc2)cc(OC)c1O`, for which the growth is 60.6% with HOP-92 NSCLC; 16.1% in the assay with NCI-H522 lung; 77.5% with COLO 205 colon; 44.6% with SNB-75 CNS; 52.9% in the assay with PC-3 prostate; 72.8% in the assay with SK-MEL-5 melanoma. The growth was 46.9% with CCRF-CEM leukemia; 42.4% in the assay with RPMI-8226 leukemia; 86.7% in the assay with OVCAR-5 ovarian; 81.3% in the assay on IGROV1 ovarian; 61% with OVCAR-3 ovarian; 62.6% in the assay on HS 578T breast. Also, the growth with MCF7 breast is 63.7%.

As for `NC(=O)C(Cl)Cl`, the growth is 94.4% in the assay with NCI-H322M lung; 109% with NCI-H522 lung; 113% in the assay on COLO 205 colon; 96.6% in the assay on MALME-3M melanoma; 116% in the assay with HT29 colon; 98.1% in the assay with CAKI-1 renal. Besides, the growth with CCRF-CEM leukemia is -19.9% (active); with RPMI-8226 leukemia, 105%; with OVCAR-5 ovarian, 101%; in the assay on IGROV1 ovarian it was 102%; in the assay with OVCAR-3 ovarian, 110%; in the assay on MCF7 breast, 92.8%.

For the molecule `CCN1CC2(CN(CC)C1=S)C(=O)NC(=O)NC2=O`, the growth is 107% in the assay on NCI-H322M lung; 53.9% in the assay on HOP-92 NSCLC; 84.7% in the assay on NCI-H522 lung; 115% in the assay on COLO 205 colon; 103% with MALME-3M melanoma; 85.7% in the assay on PC-3 prostate. The growth with SK-MEL-5 melanoma was 106%; in the assay with EKVX NSCLC it was 99%; in the assay with CAKI-1 renal, 85.4%; in the assay with CCRF-CEM leukemia it was 101%; with RPMI-8226 leukemia, 100%; in the assay on OVCAR-5 ovarian, 114%. Also, the figures for the growth with IGROV1 ovarian, in the assay with HS 578T breast and in the assay on MCF7 breast were 103%, 104% and 92.5%, respectively.

With `CC(=O)O[C@@H]1C2=C(C)C3(CC3)[C@@](C)(O)C(=O)C2=C[C@@]1(C)CO`, the growth with HOP-92 NSCLC is -21.1% (active); in the assay on MALME-3M melanoma, -69.7% (active); with HT29 colon it was 5.12% (active); in the assay on SNB-75 CNS, -85.7% (active); in the assay with SK-MEL-5 melanoma it was -86.1% (active); in the assay with EKVX NSCLC, 13.6%. The growth with CAKI-1 renal was 3.26% (active); in the assay with CCRF-CEM leukemia, 10.9%; in the assay with RPMI-8226 leukemia, -18.8% (active); in the assay with IGROV1 ovarian, 3.81% (active); with OVCAR-3 ovarian, -9.99% (active); in the assay with HS 578T breast, -9.28% (active). In addition, the growth in the assay with MCF7 breast is 1.42% (active).

Take `CCCCNCCc1ccccn1`: the growth is 110% in the assay on NCI-H226 lung; 113% in the assay with NCI-H322M lung; 86.9% in the assay on NCI-H522 lung; 117% with COLO 205 colon; 101% in the assay with MALME-3M melanoma; 102% in the assay on HT29 colon. Moreover, the growth in the assay with SNB-75 CNS is 104%; in the assay with PC-3 prostate it was 96%; with SK-MEL-5 melanoma, 111%; in the assay with EKVX NSCLC, 120%; in the assay on CCRF-CEM leukemia, 92.4%; in the assay with RPMI-8226 leukemia, 90.2%. Further, the growth was 101% in the assay with OVCAR-5 ovarian; 116% with IGROV1 ovarian; 106% with OVCAR-3 ovarian; 107% in the assay on HS 578T breast; 92.1% in the assay on MCF7 breast.

For the molecule `CC(C)(C)[Si](C)(C)OC1[C@@H](O[Si](C)(C)C(C)(C)C)[C@@H](CNC(=O)NC(=O)CF)O[C@H]1n1cnc2c(NC(=O)Nc3ccccc3)ncnc21` (some centres undefined), the growth with HOP-92 NSCLC is 48.5%; with COLO 205 colon, 84.4%; with MALME-3M melanoma, 101%; with HT29 colon, 25.6%; in the assay with SNB-75 CNS, 73.8%; with PC-3 prostate it was 14.5%. In addition, the growth is 85.6% with CAKI-1 renal; 4.8% (active) in the assay on CCRF-CEM leukemia; 24.6% in the assay on RPMI-8226 leukemia; 91.5% with OVCAR-5 ovarian; 72.9% with IGROV1 ovarian; 19.8% with OVCAR-3 ovarian. The growth in the assay on MCF7 breast is 19%.

As to `COc1cc(C2CC(=O)Nc3nc(N)[se]c32)c(OC)c2c1OCO2` (centres undefined), the growth in the assay with NCI-H322M lung is 22.6%; in the assay on HOP-92 NSCLC, 105%; in the assay with NCI-H522 lung, 99.1%; in the assay on COLO 205 colon, 112%; with MALME-3M melanoma, 102%; in the assay with SNB-75 CNS it was 101%. Also, the growth is 94.4% with EKVX NSCLC; 89.8% with CAKI-1 renal; 104% in the assay with CCRF-CEM leukemia; 119% in the assay with RPMI-8226 leukemia; 108% in the assay with OVCAR-5 ovarian; 83.6% in the assay with IGROV1 ovarian. Further, the growth with OVCAR-3 ovarian is 114%; with HS 578T breast, 91.2%; in the assay with MCF7 breast, 94.1%.

For `Cn1cnnc1[S-].[Au+].c1ccc([PH+](c2ccccc2)c2ccccc2)cc1`, the growth with NCI-H322M lung is 89%; in the assay with NCI-H522 lung it was -75% (active); in the assay with COLO 205 colon, -10% (active); in the assay with MALME-3M melanoma, -38.1% (active); in the assay on HT29 colon it was 39.8%; with SNB-75 CNS, -62.3% (active). The growth in the assay with PC-3 prostate is 23.8%; with SK-MEL-5 melanoma, -9.96% (active); with EKVX NSCLC, 60.7%; in the assay on CAKI-1 renal, 23.6%; with RPMI-8226 leukemia, -3.32% (active); with OVCAR-5 ovarian, 91.9%. The growth in the assay with IGROV1 ovarian was -1.4% (active); in the assay with OVCAR-3 ovarian, -81.2% (active); in the assay with MCF7 breast it was -56.5% (active).

For the molecule `CCCCOC(=O)c1ccccc1C(=O)O.CCCCOC(=O)c1ccccc1C(=O)O.[Cu+2]`, the growth in the assay on NCI-H322M lung was 104%; with NCI-H522 lung it was 95%; in the assay with COLO 205 colon it was 101%; with MALME-3M melanoma, 83.3%; in the assay with HT29 colon, 107%; with SNB-75 CNS, 104%. The growth is 111% in the assay with PC-3 prostate; 98% with SK-MEL-5 melanoma; 113% in the assay with CAKI-1 renal; 108% in the assay on CCRF-CEM leukemia; 122% in the assay on IGROV1 ovarian; 97.3% in the assay with HS 578T breast.

Regarding `CO[C@@H]1[C@H](OC(=O)NC(=O)CCl)CC[C@]2(CO2)[C@H]1[C@@]1(C)O[C@@H]1CC=C(C)C`, the growth is 72.7% in the assay with NCI-H226 lung; 59.8% in the assay with NCI-H322M lung; 10.3% in the assay on NCI-H522 lung; 57.4% with COLO 205 colon; 57.7% in the assay on MALME-3M melanoma; 58.1% in the assay on HT29 colon. Also, the growth is 41.7% in the assay with SNB-75 CNS; 20.2% with PC-3 prostate; 55.4% with SK-MEL-5 melanoma; 91.7% in the assay with EKVX NSCLC; 67.2% with CAKI-1 renal; 31.8% with CCRF-CEM leukemia. Moreover, the growth is 45.4% in the assay on RPMI-8226 leukemia; 72.3% in the assay on OVCAR-5 ovarian; 71.8% in the assay with OVCAR-3 ovarian; 61.2% in the assay with HS 578T breast; 26.9% in the assay on MCF7 breast.

With `O=[N+]([O-])c1ccc(F)c([N+](=O)[O-])c1F`, the growth in the assay with NCI-H226 lung is 100%; with NCI-H322M lung, 91.7%; with NCI-H522 lung, 95.3%; in the assay with COLO 205 colon, 115%; with MALME-3M melanoma it was 96%; in the assay on HT29 colon, 103%. Moreover, the growth is 116% in the assay on SNB-75 CNS; 89.3% with PC-3 prostate; 103% in the assay on SK-MEL-5 melanoma; 100% in the assay on EKVX NSCLC; 103% in the assay on CAKI-1 renal; 61.7% in the assay on CCRF-CEM leukemia. The growth is 93.5% in the assay with RPMI-8226 leukemia; 107% in the assay on OVCAR-5 ovarian; 103% in the assay on OVCAR-3 ovarian; 103% with HS 578T breast; 102% in the assay on MCF7 breast.
